# Results: article PMC11062922 (Nature Chemical Biology, 2023)
# Columns and labels:
# AKT2 = test system: AKT2; design: species or system human, MV4-11 + K-562 + COLO205 + SK-N-BE2 + OVCAR-8; details: read-out: apparent Kd; compound concentrations: 100 nM and 1000 nM (sheet 'Samples'), CATDS: 3.9720416292935899E-2; n = 1
# PIM2 = test system: PIM2; design: species or system human, MV4-11 + K-562 + COLO205 + SK-N-BE2 + OVCAR-8; details: read-out: apparent Kd; compound concentrations:100 nM and 1000 nM (sheet 'Samples'); n = 1
Structure (SMILES),potency estimated from few doses (AKT2),potency estimated from few doses (PIM2)
COc1ccc(Nc2nccc(NCCNC(=O)Nc3cc(C)ccc3C)n2)cc1 [GSK1379899A],2190 nM,
CCn1c(-c2nonc2N)nc2cncc(C(=O)N3CC[C@H](N)C3)c21.Cl [SB-772077-B],,122 nM
Nc1nc(-c2ccc3c(N)n[nH]c3c2)cc(N2CCCCC2)n1 [GSK2228768A],,1410 nM
